Most compounds without a hit are left out; they make up all but 21% or so of the library.
NS1 inh = inhibitors of influenza NS1 protein function | 270,000 compounds, 0.4% hits | Potency, µM (top dose mostly 46.1 µM); calls by dose curve; also: actives are rising curves; nearly all actives have a fitted effect of over 50% in size
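Recovery from NS1-induced slow growth read by OD600 in budding yeast switched to galactose assay medium (pH 6.0, -URA) at 1:100 dilution. Compound 23 nl per well; the matching strain lacking NS1 serves as control.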
Pf growth 48h = inhibits P. falciparum growth in the first generation, 48 h. P. falciparum luciferase growth in erythrocytes, 48 h. Potency, µM (series often up to 28.7 µM), hits mostly inhibitors. 310,000 compounds, 5.9% hits. AID 504832
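In quantitative HTS format, infected erythrocytes bearing luciferase-reporter parasites were treated for a single generation at 37 C. Luminescence after adding detection reagent served as the growth measure.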
Pf growth 96h = P. falciparum growth inhibition at 96 hour, primary screen for plastid delayed-death inhibitors; P. falciparum luciferase reporter growth, 96 h; Potency, µM (doses to about 28.7 µM), actives largely listed as inhibitors; 320,000 compounds, 6.9% hits; AID 504834
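Two parasite generations (96 h, 37 C, 5% CO2) of compound exposure in infected erythrocytes (0.05% parasitemia, 2% hematocrit). Luciferase-reporter P. falciparum; decreased luminescence indicates inhibited growth, aimed at apicoplast-acting delayed death.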
Giardia FBPA inh = blocks Giardia fructose-bisphosphate aldolase activity; AID 2451; purified Giardia FBPA; 290,000 compounds, 0.71% hits; Potency, µM (highest dose often 59.6 µM), actives largely listed as inhibitors; also: nearly all actives have a fitted effect of over 55% in size
Target sequence (A8B2U2 whole entry, looked up): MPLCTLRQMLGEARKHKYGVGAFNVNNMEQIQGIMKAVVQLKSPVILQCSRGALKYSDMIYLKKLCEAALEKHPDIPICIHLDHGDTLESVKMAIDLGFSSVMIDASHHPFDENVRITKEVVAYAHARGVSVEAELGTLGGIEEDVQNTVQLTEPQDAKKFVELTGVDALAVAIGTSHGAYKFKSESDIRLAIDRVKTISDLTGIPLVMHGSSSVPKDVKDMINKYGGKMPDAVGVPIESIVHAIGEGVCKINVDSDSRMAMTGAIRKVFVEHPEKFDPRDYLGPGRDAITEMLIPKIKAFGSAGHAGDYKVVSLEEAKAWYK
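40 nM FBPA preincubated 10 min at RT with compound (up to 57.5 uM final), then substrate plus GAPDH/TPI/NAD/arsenate coupling and diaphorase/resazurin added. Fluorescence read after 20 min at RT, 525/598 nm.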
Shiga toxin inh = Shiga toxin inhibition | inhibition, % at 38.7 µM | 290,000 compounds, 9.2% hits | Vero cells, Shiga toxin protein synthesis inhibition reporter; in the data active = inhibition mostly above about 28%, no sharp cut-off; inactive = mostly below about 43%
CHX counter = counter-screen hit for Shiga toxin inhibitors, cycloheximide; cell reporter, cycloheximide protein synthesis inhibition counterscreen; AID 2314; 300,000 compounds, 12% hits; max response, %; in the data active = max response mostly above about 13%, no sharp cut-off; inactive = mostly below about 14%; also: read at 38.3 µM for the half of the compounds with a filed dose
Each line names hits and unclear results; the compound was inactive in the other large screens; ! = repeats disagree. Unless noted, calls follow the shape of the dose curve; as a rule, active = well fitted curve in the direction sought with a large enough effect; inconclusive = small, poorly fitted or top-dose-only effect, or another doubt; inactive = no such curve, though single readings can be large; an effect the other way counts as inactive or inconclusive.

O=C(Nc1ccc(C(O)(C(F)(F)F)C(F)(F)F)cc1)c1ccc(Cl)c([N+](=O)[O-])c1	Pf growth 48h 12µM, Pf growth 96h 10µM
O=C(Cn1cc(SCc2ccc(Cl)cc2)c2ccccc21)N1CCOCC1	Pf growth 96h inconclusive, Shiga toxin inh 31.5, CHX counter 26.1
COc1ccc(NC(=S)N(CCCN2CCCCC2)Cc2cccs2)cc1	Pf growth 48h inconclusive, Pf growth 96h 12µM
O=C(N/N=C/c1cccs1)c1ccc2ccccc2c1	Shiga toxin inh 109, CHX counter 54
Cc1cccc(NC(=O)CNC(=O)c2ccc(-n3cncn3)c([N+](=O)[O-])c2)c1C	none (no result: NS1 inh, Giardia FBPA inh, Shiga toxin inh, CHX counter)
O=C(Nc1ccc(N2CCOCC2)nc1)c1ccccc1Cl	CHX counter 29
COc1ccc(CCN(C)C(=O)c2cc(-c3ccccc3)nc3ccccc23)cc1OC	Pf growth 48h 13.1µM, Pf growth 96h 7.38µM (no result: Giardia FBPA inh)
CN(C)c1ccc(-c2nc(-n3ccnc3)c3ccccc3n2)cc1	none (no result: NS1 inh, Pf growth 48h, Pf growth 96h, Shiga toxin inh, CHX counter)
Cc1ccc(C(=O)COC(=O)C(C)N2C(=O)C3C4CCC(C4)C3C2=O)cc1 (stereo unspecified)	Pf growth 96h 8.3µM
CN(C)c1ccc(C(C(=O)NC2CCCC2)N(C(=O)c2csnn2)C2CC2)cc1 (stereo unspecified)	none (no result: Giardia FBPA inh)
CCn1cc([N+](=O)[O-])c(C(=O)N2N=C(c3ccc4ccccc4c3)CC2c2ccccc2O)n1 (stereo unspecified)	NS1 inh inconclusive, Pf growth 48h 8.3µM, Pf growth 96h inconclusive, Shiga toxin inh 27, CHX counter 34
CN(CC1CCCO1)S(=O)(=O)c1ccc(C(=O)NCc2ccccc2)cc1 (stereo unspecified)	none (no result: NS1 inh)
O=S(=O)(c1ccc2[nH]ccc2c1)N1CCCCCC1	none (no result: Giardia FBPA inh)
CCn1c(C)[n+](CC)c2ccc(C(=O)N(C)c3ccccc3)cc21	none
CSc1ccc(CNC(=O)CCn2ccc3cc(S(=O)(=O)N4CCCC4)ccc32)cc1	Pf growth 48h inconclusive, Pf growth 96h inconclusive
CC(O)[C@H]1CNCCN1CCc1cccc(F)c1 (stereo partly specified)	none (no result: NS1 inh, Giardia FBPA inh, Shiga toxin inh, CHX counter)
CC1(OC(=O)CCc2ccccc2)C(=O)C=C2C=C(c3ccsc3)OC=C2C1=O (stereo unspecified)	NS1 inh 1.26µM
CCOC(=O)C1(CC2CC2)CCN(Cc2ccc(O)c(Cl)c2)CC1	Pf growth 48h 4.15µM (no result: NS1 inh)
O=C(CCc1nc(-c2ccccc2)no1)N1CCCC1	Pf growth 96h inconclusive
Cc1cc(C)c(OCC(=O)NCC(c2ccco2)N2CCCCC2)c(C)c1 (stereo unspecified)	Pf growth 48h 13.1µM, Pf growth 96h 11.7µM (no result: NS1 inh, Giardia FBPA inh, Shiga toxin inh, CHX counter)
O=S(=O)(NC1CC1)c1ccc(S(=O)(=O)N(Cc2ccccn2)C2CCCC2)cc1	none (no result: Pf growth 48h)
CC(C)C(NC(=O)CSc1ccc(Cl)cc1)C(C)C	Pf growth 96h inconclusive (no result: Pf growth 48h)
Cc1ccc(/C=C/C(=O)N2CCC(Cc3ccccc3)CC2)cc1	Pf growth 96h inconclusive
Cc1ccc(-c2nnc(-c3ccncc3)n2-c2ccc(C)cc2)cc1	Shiga toxin inh 53, CHX counter 20
COc1cccc2c1CCCC2CCCN1CCN(C2CCCCC2)CC1 (stereo unspecified)	none (no result: NS1 inh, Pf growth 48h, Pf growth 96h)
CCOc1ccc(CCNC(=O)C2CC(C)=CCC2C(=O)O)cc1OCC (stereo unspecified)	Pf growth 96h inconclusive
CCOc1cc(N2CCOCC2)c(OCC)cc1NC(C)C(=O)N1CCC(C)CC1 (stereo unspecified)	Pf growth 48h 10µM, Pf growth 96h inconclusive, Giardia FBPA inh inconclusive
O=C(NC1CCCCCC1)C(=S)N1CCOCC1	Pf growth 96h inconclusive
O=C(O)c1nn(CCOc2ccc(Br)cc2)c(=O)c2ccccc12	none
CCOc1ccc(NC(=O)Nc2cc(OCC(F)(F)F)cc(OCC(F)(F)F)c2)cc1	Pf growth 48h 0.83µM, Pf growth 96h 1.9µM
O=C(/C=C/c1ccccc1)Nc1ncn[nH]1	CHX counter 25.9
CCN1C(=O)N/C(=C/c2ccc(C)o2)C1=O	Giardia FBPA inh inconclusive
Cc1ccnc(NCc2ccc(Cl)cc2)c1	Shiga toxin inh 49, CHX counter 25
CC(C)COCC(CN(Cc1ccccc1)c1ccccc1)N1CCCC1 (stereo unspecified)	Pf growth 48h 11µM, Pf growth 96h inconclusive
NNc1nc(N)c2c(n1)-c1ccccc1CC21CCCC1	Pf growth 48h 10µM, Pf growth 96h 1.7µM
